Among the data in PubChem BioAssay (NCI) are growth values, retold here.

The structures appear in SMILES notation. This is part of a sample that, as a whole, favours compounds with a hit. Of some 83,000 tested, about 20% had one in any assay.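 How to read the values: 0–100, growth inhibition (40 = 60% inhibited); 0, no net growth; -100 to 0, cell death (-40 = 40% of starting cells died; -100 = all dead).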 Values without a mark were called inactive. The source made the active and inactive calls. Rule for the calls: active = growth percent below 10; inactive = the rest.

In this experiment the test system is SF-539 CNS. Briefly: NCI-60 one-dose screen, 48 h (100 = growth as untreated, 0 = no growth, -100 = all killed). To be noted: 10 µM unless noted.
`CCOc1cc2ncc(C#N)c(Nc3ccc(F)c(Cl)c3)c2cc1NC(=O)/C=C/CN(C)C`: the growth is -85.9% (active). Then `CCN(CC)CCNC(=O)c1c(C)[nH]c(/C=C2\C(=O)Nc3ccc(F)cc32)c1C`, with -88.8% (active).

On to `COc1ccc2c(CCC(c3ccccc3)c3ccccc3)c3[n+](cc2c1OC)CCc1cc2c(cc1-3)OCO2`, for which the growth was 13.6%. In the case of `C[C@@H](Oc1cc(-n2cnc3ccc(CN4CCN(C)CC4)cc32)sc1C(N)=O)c1ccccc1C(F)(F)F` it was -22.1% (active); in that of `CC(C)=CCc1cc2c(cc1O)C1=C(C(=O)C3=C(NCCS3(=O)=O)C1=O)C(C=C(C)C)O2` (stereo not given), 20%; in that of `CC(N)C(Cc1ccc(Cl)cc1)c1ccc(Cl)cc1` (stereo not given), 80.8%. As to `Clc1nc(Cl)c2ncn(CC#CCn3cnc4c(Cl)nc(Cl)nc43)c2n1`, the growth was -65.7% (active). In the case of `O=C(Cc1ccc(-c2ccc(OCCN3CCOCC3)cc2)cn1)NCc1ccccc1` it was -33.2% (active). In the case of `Cc1nc(NC(=O)N2CCC[C@H]2C(N)=O)sc1-c1ccnc(C(C)(C)C(F)(F)F)c1` it was 28.1%; in that of `COc1ccc2c(CCCc3ccc(Cl)cc3Cl)c3[n+](cc2c1OC)CCc1cc2c(cc1-3)OCO2`, -46.3% (active); in that of `Cc1c(Cn2c(C)nc3c(C(=O)O)cc(N4CCOCC4)cc32)cccc1C(F)(F)F`, 113%. `COc1cc2nccc(Oc3ccc(NC(=O)C4(C(=O)Nc5ccc(F)cc5)CC4)cc3)c2cc1OC`: the growth was -10.2% (active). Regarding `C=CCCCC(=O)CCC(=O)OCC1O[C@@H](O[C@@H]2C(O)[C@@H](OC(C)=O)C(C)O[C@H]2O[C@H](CC=C)CCCCC)C(O)[C@@H](OC(=O)/C(C)=C/C)[C@@H]1OC(=O)/C=C/c1ccccc1` (stereo not given in full), the growth was 14.3%.

For the compound `O=c1[nH]ccc2c(S(=O)(=O)N3CCCNCC3)cccc12`, the growth was 76.5%.

With `CC1(C=O)NC(=O)NC1=O` (stereo not given), the growth was 103%.

`Cc1ccc(NC(=O)c2ccc(CN3CC[C@H](N(C)C)C3)c(C(F)(F)F)c2)cc1Nc1nccc(-c2cncnc2)n1`: the growth was -89.6% (active). In the case of `O=C(Nc1cccc(Cl)c1)Nc1ncc(CCNc2ncnc3ccsc23)s1` it was 24%. In the case of `Cn1ccnc1C(=O)/C=C/c1ccc(CC(=O)Nc2ccc(Br)cc2)cc1` it was -38.5% (active); in that of `CNC(=O)c1nn(C)c2c1C(C)(C)Cc1cnc(Nc3ccc(N4CCN(C)CC4)cc3)nc1-2`, -28.6% (active). Then `COc1cccc2cc(-c3nc(C4CCC(C(=O)O)CC4)n4ncnc(N)c34)[nH]c12` (stereo not given), with -25.6% (active); and `CNc1ncc2cc(-c3cc(NC(=O)NCCC(C)(C)C)c(F)cc3C)c(C)nc2n1`, with 27.5%; and `Cc1cc(C(=O)Nc2cc(Oc3ccc4nc(NC(=O)C5CC5)cn4n3)ccc2C)n(C)n1`, with 3.9% (active). In the case of `O=C(Cc1ccc(/C=C/C(=O)c2ncc[nH]2)cc1)Nc1ccc(Br)cc1`, the growth is -51.1% (active). For `CCc1ccc(C2=C(O)C(=O)C(c3ccc(CC)cc3)=C(O)C2=O)cc1`, the growth is -71.8% (active).

With `CNC(=O)c1cccc2cc(Oc3ccnc4cc(OCC5(N)CC5)c(OC)cc34)ccc12`, the growth was 12.6%.

As for `CCCCN1CCCC[C@@H]1C(=O)N[C@H](C(=O)N(C)[C@H](CCc1nc(C(=O)N[C@@H](Cc2ccccc2)C[C@H](C)C(=O)OC)cs1)C(C)C)C(C)C`, the growth was 82.8%. For `COc1cnc2c(c1)C(=O)c1c-2n(CCCN2CCC(N)CC2)c(=O)c2cc([N+](=O)[O-])ccc12`, the growth was 70.3%. In the case of `C=CC(=O)Nc1cc2c(Nc3ccc(F)c(Cl)c3)ncnc2cc1OCCCN1CCOCC1` it was -24.4% (active); in that of `NC(=O)c1c(OCc2c(F)cc(Br)cc2F)nsc1NC(=O)NCCCCN1CCCC1`, -92% (active). As for `CCc1nc2ccc(Cc3ccc(C(=O)NO)cc3)cc2c(=O)n1CCc1ccccc1`, the growth was -43.1% (active). Regarding `Cc1cc(N(CCNc2ccnc3cc(Cl)ccc23)Cc2ccc3c(c2)OCO3)nc(N2CCN(C)CC2)n1`, the growth is -80.9% (active). In the case of `Cc1ccc2oc(=O)cc(-c3cc(-c4cc5ccccc5oc4=O)nc(N)c3C#N)c2c1` it was 59.8%; in that of `Cc1[nH]c(/C=C2\C(=O)Nc3ccc(F)cc32)c(C)c1C(=O)NC[C@H](O)CN1CCOCC1`, 28%. In the case of `O=C(Nc1cn[nH]c1-c1nc2ccc(CN3CCOCC3)cc2[nH]1)NC1CC1` it was -60.9% (active). In the case of `O=C1CSC(c2c(F)cccc2Cl)N1NC(=O)C(O)(c1ccccc1)c1ccccc1` (stereo not given) it was 100%.
